From PubChem
BLM helicase inh: inhibitors of human Bloom syndrome helicase BLM; recombinant BLM DNA unwinding, fluorescence dequenching; Potency, µM (doses to about 56.1 µM), for inactives: top-dose activity change, negative = inhibition, actives largely listed as inhibitors; P54132; AID 2528; actives 0.2% (n = 350,000);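 note: plate controls were vehicle for no effect and no enzyme for full effect; nearly all actives have a fitted effect of over 35% in size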
RECQ1 inh: RECQ1 (human) helicase inhibition | P46063 | RECQ1 DNA unwinding, red fluorescence kinetic read | Potency, µM (series often up to 57.3 µM), for inactives: top-dose activity, negative = inhibition, hits mostly inhibitors | actives 0.54% (n = 240,000);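 note: plate controls were vehicle for no effect and no enzyme for full effect; nearly all actives have a fitted effect of over 30% in size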
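RECQ1T1 50 nM; forked duplex (20 bp + 30-nt ss tails) 200 nM, ATP 2 mM final; pH 8.0, 2 mM MgCl2, 2.5 ug/ml poly(dI-dC); 15 min compound preincubation; discontinuous kinetic read over 2 h at RT.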
JMJD2E inh: inhibitors of human JMJD2E histone demethylase; JMJD2E catalytic domain, FDH-coupled NADH fluorescence (FDH is formaldehyde dehydrogenase); actives 1.6% (n = 230,000); Potency, µM (top dose mostly 57.1 µM), for inactives: at the highest dose activity change, negative = inhibition, usual class: inhibitors; AID 2147; B2RXH2; active = well fitted inhibition curve with a large enough effect, not every such curve was filed as active; inconclusive = small, poorly fitted or top-dose-only effect, or another doubt; inactive = no such curve, though single readings can be large or run the other way;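 note: 0% = wells with enzyme and -100% = buffer wells without enzyme; nearly all actives have a fitted effect of over 50% in size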
APEX1 inh: inhibitors of human APE1 endonuclease. recombinant APE1, TAMRA/BHQ-2 abasic DNA cleavage fluorescence. P27695. Potency, µM (top dose mostly 65.8 µM), for the others: at the top dose activity change, negative = inhibition, hits mostly inhibitors. actives 0.35% (n = 350,000);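 note: plate controls were vehicle for no effect and reference inhibitor for full effect; nearly all actives have a fitted effect of over 55% in size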
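Kinetic fluorescence read (525 ex/598 em nm, three reads 60 s apart) of AP-site incision; signal = third minus first read. Enzyme 0.75 nM, dual-labelled THF duplex 50 nM, compound preincubation 15 min RT.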
L3MBTL1 block: inhibitors of human L3MBTL1; Potency, µM (titrated, usually from 57.1 µM), inactives show at the highest dose activity, negative = inhibition, actives largely listed as inhibitors; AlphaScreen L3MBTL1–H3K9me1 peptide binding; Q9Y468; AID 485360; actives 0.66% (n = 230,000); note: nearly all actives have a fitted effect of over 60% in size
Target sequence (Q9Y468 whole entry, looked up): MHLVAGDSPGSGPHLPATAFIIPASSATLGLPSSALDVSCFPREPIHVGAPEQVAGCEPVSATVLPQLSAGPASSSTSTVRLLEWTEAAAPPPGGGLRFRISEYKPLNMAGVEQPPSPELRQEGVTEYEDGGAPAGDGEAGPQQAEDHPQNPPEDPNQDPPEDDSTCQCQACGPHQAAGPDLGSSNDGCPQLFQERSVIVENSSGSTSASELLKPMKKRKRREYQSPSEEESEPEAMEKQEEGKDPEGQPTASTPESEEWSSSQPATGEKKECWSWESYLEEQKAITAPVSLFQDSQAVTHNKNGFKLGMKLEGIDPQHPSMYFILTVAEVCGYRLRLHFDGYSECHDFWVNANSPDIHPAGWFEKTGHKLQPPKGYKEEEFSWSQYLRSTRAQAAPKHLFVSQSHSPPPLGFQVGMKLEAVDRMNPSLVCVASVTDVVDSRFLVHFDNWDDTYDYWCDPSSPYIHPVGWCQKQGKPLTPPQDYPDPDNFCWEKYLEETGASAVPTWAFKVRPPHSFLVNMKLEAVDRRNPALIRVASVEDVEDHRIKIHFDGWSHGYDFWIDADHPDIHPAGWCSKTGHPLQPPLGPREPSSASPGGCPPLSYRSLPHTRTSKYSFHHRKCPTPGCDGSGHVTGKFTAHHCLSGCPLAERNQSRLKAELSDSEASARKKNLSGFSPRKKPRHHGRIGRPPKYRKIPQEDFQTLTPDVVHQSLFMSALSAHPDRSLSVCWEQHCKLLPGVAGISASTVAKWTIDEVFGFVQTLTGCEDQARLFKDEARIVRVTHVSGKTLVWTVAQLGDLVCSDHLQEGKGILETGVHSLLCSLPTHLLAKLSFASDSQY
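AlphaScreen assay: L3MBTL1 (50 nM final) was preincubated 30 min at room temperature with biotinylated H3(1-15)K9me1 peptide (75 nM final), then 30 min with library compounds; streptavidin donor and nickel chelate acceptor beads (10 ug/mL final) added, 30 min dark.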
* hit, by the source's call; [ ] = dose if it differs, or a comment. Many of the other results were omitted from the sample, so hits are more common in it than they were. Unless noted, calls come from the whole dose curve; as a rule, active = well fitted curve in the direction sought with a large enough effect; inconclusive = small, poorly fitted or top-dose-only effect, or another doubt; inactive = no such curve, though single readings can be large; an effect the other way counts as inactive or inconclusive. Unless noted, % is set by controls: 0 for no effect and ±100 for the full control effect; potency is the fitted concentration of half-maximal effect.

For O=C(NCc1cccc(F)c1F)C1CCC(=O)N(C2CC2)C1 (centres undefined) the results were BLM helicase inh 2% and APEX1 inh 10%.
COc1ccc(Cc2nc3ccccc3n2CC(=O)N/N=C/c2ccc(O)cc2)cc1OC was read as BLM helicase inh 1%, RECQ1 inh -1%, JMJD2E inh 9%, APEX1 inh -2% and L3MBTL1 block 4%.
For O=C(Nc1cccnc1)C1=NN(C2CCS(=O)(=O)C2)C(=O)CC1 (centres undefined) the results were BLM helicase inh 1%, RECQ1 inh -4%, JMJD2E inh -3%, APEX1 inh 4% and L3MBTL1 block 2%.
CC(=O)c1cccc(NC(=O)C2C(c3ccccc3)C2(Cl)Cl)c1 (centres undefined) was read as BLM helicase inh -12%, RECQ1 inh -5%, JMJD2E inh -3%, APEX1 inh -3% and L3MBTL1 block -5%[11.4 µM].
Cc1ccccc1NC(=O)/C(C#N)=C\c1cc(C)n(-c2ccc(C(=O)O)cc2)c1C was read as BLM helicase inh -4%, RECQ1 inh -8%, JMJD2E inh 20µM* and APEX1 inh inconclusive.
`COc1cc(C2Oc3cc(C4Oc5cc(O)cc(O)c5C(=O)C4O)ccc3OC2CO)ccc1O` (centres undefined) gave BLM helicase inh -2%, RECQ1 inh 1%, JMJD2E inh -11%, APEX1 inh 7% and L3MBTL1 block -7%.
S=C(Nc1ccccc1)Nc1nc2ccccc2n1CCOc1ccc(Cl)cc1 was read as BLM helicase inh -7%, RECQ1 inh -11%, JMJD2E inh -19%, APEX1 inh 2% and L3MBTL1 block 11µM*.
`COc1ccc(-n2c(Cc3cccn3C)nnc2SCC(=O)N2CCCc3ccccc32)cc1` gave BLM helicase inh -6%, RECQ1 inh 16µM*, JMJD2E inh 1%, APEX1 inh 10% and L3MBTL1 block -2%.
Screening CCNc1nc(NCC)n2c(SCC(=O)Nc3ccccc3)nnc2n1 returned BLM helicase inh -6%, RECQ1 inh inactive, JMJD2E inh 25%, APEX1 inh 12% and L3MBTL1 block 8%.
`COc1ccc(CCN(/C=C2\Sc3ccccc3C2=O)C(C)=O)cc1OC` gave BLM helicase inh -4%, RECQ1 inh -2%, JMJD2E inh 32µM*, APEX1 inh -2% and L3MBTL1 block -1%.
Screening NC(=O)c1ccccc1NC(=O)CC12CC3CC(CC(C3)C1)C2 returned BLM helicase inh -7%, APEX1 inh -9% and L3MBTL1 block 3%.
Screening O=C1Nc2ccccc2/C1=N\N=C\c1ccc(O)c(O)c1 returned BLM helicase inh inconclusive, RECQ1 inh -17%, JMJD2E inh 7.9µM*, APEX1 inh inconclusive and L3MBTL1 block inconclusive.
For Cc1cccc(NC(=O)CNC(=O)CSc2ncccn2)c1C the results were APEX1 inh 37% and L3MBTL1 block 4%.
For COc1ccccc1NC(=S)NNC(=O)c1nn(C)c(C)c1Cl the results were BLM helicase inh 0%, RECQ1 inh inconclusive, JMJD2E inh 14µM* and APEX1 inh 0%.
COc1ccc(Sc2nc(-c3ccccn3)ncc2OC)cc1 was read as BLM helicase inh 4%, RECQ1 inh 1%, JMJD2E inh 3%, APEX1 inh 13% and L3MBTL1 block 3.5µM*.
For COc1ccc(Cl)cc1NC(=O)CN(C)C(=O)c1ccc(-n2nc(C)cc2C)cc1 the results were APEX1 inh -4% and L3MBTL1 block -1%.
For CCOC(=O)COc1ccccc1/C=C\[N+](=O)[O-] the results were BLM helicase inh -4%, RECQ1 inh -1%, JMJD2E inh 0%, APEX1 inh -2% and L3MBTL1 block 10%.
Screening CCN(Cc1ccncc1)Cc1c(O)ccc2cc(Br)ccc12 returned BLM helicase inh 0%, RECQ1 inh -16%, JMJD2E inh 7.1µM*, APEX1 inh -3% and L3MBTL1 block -17%.
